In PubChem BioAssay:
This is one part of the list. The source made the active and inactive calls.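 Rule for the calls, unless noted: active = reconfirmed compounds whose average cytotoxicity reaches 50% or more; inactive = the rest.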

Columns and labels:
[1] = PPC-1 cell viability loss – ATP content luminescence, cytotoxicity control for TRAIL apoptosis potentiator project, confirmation (AID 1447); conditions: PPC-1 viability, ATPlite luminescence, overnight; at 5 µM; stronger effect = higher value;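 note: 0% = DMSO-treated cells and 100% = wells holding medium but no cells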
[2] = lowers stimulated NF-kB luciferase signal in Jurkat – cell-based, luminescence, single concentration, T-cell NF-kB inhibitor project, confirmation (AID 435020;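 active = inhibition reaching about 45% at 4 µM in either replicate, limit read from the data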;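 note: plate controls were PMA/ionomycin stimulated DMSO wells for no effect and unstimulated DMSO wells for full effect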); conditions: PMA/ionomycin-induced, 16 h, at 4 µM, stronger effect = higher value
[3] = target: Sentrin-specific protease 8 (Homo sapiens) (UniProt Q96LD8); test: human SENP8 peptidase blockers, hit retest – biochemical, luminescence, single concentration, confirmation (AID 488912;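 active = mean inhibition across replicates above about 50%, limit read from the data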); conditions: Recombinant SENP8, Z-RLRGG-aminoluciferin luminescence, 60 min; at 12.5 µM; stronger effect = higher value
Sequence of Sentrin-specific protease 8 (Homo sapiens) (Q96LD8 whole entry, looked up, the tested form may be a part): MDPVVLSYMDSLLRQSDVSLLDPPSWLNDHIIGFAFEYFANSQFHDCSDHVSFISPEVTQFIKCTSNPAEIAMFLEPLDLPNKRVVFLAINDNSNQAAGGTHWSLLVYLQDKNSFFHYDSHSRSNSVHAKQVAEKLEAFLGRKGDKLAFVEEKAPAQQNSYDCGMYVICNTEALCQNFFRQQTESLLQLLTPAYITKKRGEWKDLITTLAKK

[4] = target: Sentrin-specific protease 6 (Homo sapiens) (UniProt Q9GZR1); test: inhibition of human SENP6 catalytic domain – biochemical, luminescence, single concentration, confirmation (AID 488915;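 active = mean inhibition above about 50% in the one-dose retest, limit read from the data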); conditions: recombinant SENP6, Z-RLRGG-aminoluciferin luminescence; at 12.5 µM; stronger effect = higher value
Sequence of Sentrin-specific protease 6 (Homo sapiens) (Q9GZR1 628-1112 limits assumed): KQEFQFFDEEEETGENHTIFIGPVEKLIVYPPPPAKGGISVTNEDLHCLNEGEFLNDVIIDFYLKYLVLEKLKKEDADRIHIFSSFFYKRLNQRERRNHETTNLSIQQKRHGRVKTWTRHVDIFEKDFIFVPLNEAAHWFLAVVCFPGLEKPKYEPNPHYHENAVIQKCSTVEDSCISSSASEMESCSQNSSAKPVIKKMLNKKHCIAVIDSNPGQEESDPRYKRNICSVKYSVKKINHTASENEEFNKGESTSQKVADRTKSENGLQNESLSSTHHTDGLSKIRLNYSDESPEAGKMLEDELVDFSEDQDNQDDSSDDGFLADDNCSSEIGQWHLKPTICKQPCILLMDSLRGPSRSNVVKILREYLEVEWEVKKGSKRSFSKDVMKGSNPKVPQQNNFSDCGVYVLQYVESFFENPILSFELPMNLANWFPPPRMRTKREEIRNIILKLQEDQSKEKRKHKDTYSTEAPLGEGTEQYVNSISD

[5] = target: Sentrin-specific protease 7 (Homo sapiens) (UniProt Q9BQF6); test: human SENP7 peptidase blockers, hit retest – biochemical, luminescence, single concentration, confirmation (AID 488917;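 active = mean inhibition above about 50% in the one-dose retest, limit read from the data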); conditions: recombinant SENP7, Z-RLRGG-aminoluciferin luminescence, 40 min; at 12.5 µM; stronger effect = higher value
Sequence of Sentrin-specific protease 7 (Homo sapiens) (Q9BQF6 706-1050 limits assumed): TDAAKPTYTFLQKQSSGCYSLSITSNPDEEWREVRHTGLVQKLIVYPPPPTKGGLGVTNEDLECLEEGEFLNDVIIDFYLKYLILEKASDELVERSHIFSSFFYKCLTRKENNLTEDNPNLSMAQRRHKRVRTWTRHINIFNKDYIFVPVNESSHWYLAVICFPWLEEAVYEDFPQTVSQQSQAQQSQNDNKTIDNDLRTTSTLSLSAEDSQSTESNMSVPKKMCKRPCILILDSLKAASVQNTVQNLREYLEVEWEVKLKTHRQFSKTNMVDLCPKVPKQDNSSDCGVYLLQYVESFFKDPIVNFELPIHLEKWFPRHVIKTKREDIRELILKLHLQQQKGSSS

Caspase-3 (Homo sapiens) = Caspase-3 (Homo sapiens) (UniProt P42574); test: human caspase-3 activity blockade, out-of-family – biochemical, single concentration, selectivity assay for SENP inhibitor project, confirmation (AID 488918;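 active = mean inhibition above about 50%, limit read from the data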;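 note: plate controls were enzyme with DMSO for no effect and wells without caspase-3 for full effect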); conditions: purified caspase-3, Z-DEVD-aminoluciferin luminescence, 60 min; at 12.5 µM; stronger effect = higher value
Sequence of Caspase-3 (Homo sapiens) (P42574 28-227 limits assumed): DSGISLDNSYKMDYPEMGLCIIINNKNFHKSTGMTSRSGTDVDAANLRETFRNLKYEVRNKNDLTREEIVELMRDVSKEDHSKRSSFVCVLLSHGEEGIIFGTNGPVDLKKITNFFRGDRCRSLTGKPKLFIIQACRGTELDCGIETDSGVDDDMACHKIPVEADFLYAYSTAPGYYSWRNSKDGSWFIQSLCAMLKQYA

[6] = Ultra-Glo luciferase signal interference – biochemical, single concentration, SENP8 reaction pre-completed, artefact control for SENP inhibitor project, confirmation (AID 488919;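 active = mean inhibition above about 50% when retested at one dose, limit read from the data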;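 note: plate controls were DMSO wells with completed reaction for no effect and substrate without enzyme for full effect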); conditions: Pre-incubated SENP8/Z-RLRGG-aminoluciferin, luciferase luminescence interference; at 12.5 µM; stronger effect = higher value
[7] = target: Tumor necrosis factor receptor superfamily member 10B (Homo sapiens) (UniProt O14763); test: viability loss of caspase-8 NB7 cells with TRAIL – with/without TRAIL, luminescence panel, confirmation (AID 651596; in the data active = activity above about 50%); conditions: NB7 neuroblastoma + caspase-8, TRAIL sensitization, NB7 Caspase-8, with TRAIL, mean of runs, at 10 µM, stronger effect = higher value
Sequence of Tumor necrosis factor receptor superfamily member 10B (Homo sapiens) (O14763 whole entry, looked up): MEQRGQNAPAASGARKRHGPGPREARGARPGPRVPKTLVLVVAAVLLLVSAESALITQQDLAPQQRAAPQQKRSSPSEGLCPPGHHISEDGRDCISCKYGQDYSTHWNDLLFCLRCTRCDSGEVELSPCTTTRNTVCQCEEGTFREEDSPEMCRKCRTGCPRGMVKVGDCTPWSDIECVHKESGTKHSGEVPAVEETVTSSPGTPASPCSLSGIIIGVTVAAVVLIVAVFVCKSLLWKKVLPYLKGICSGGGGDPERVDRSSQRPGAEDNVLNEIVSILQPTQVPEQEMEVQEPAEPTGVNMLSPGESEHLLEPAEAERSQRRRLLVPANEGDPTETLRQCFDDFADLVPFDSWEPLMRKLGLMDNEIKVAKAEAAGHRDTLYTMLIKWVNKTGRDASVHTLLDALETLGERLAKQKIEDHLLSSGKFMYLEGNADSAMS

[8] = as above; conditions: NB7 neuroblastoma + caspase-8, without TRAIL, NB7 Caspase-8, without TRAIL, mean of runs, at 10 µM
[9] = Brca1-Bard1 BiLC signal decrease – luminescence, single concentration, counter-screen for Mdm2/MdmX interaction inhibitor project, confirmation (AID 504668; call rule not given here); conditions: Brca1/Bard1 bimolecular luciferase complementation counterscreen, at 8 µM, stronger effect = higher value
[10] = inhibition of PEG-3 promoter luciferase signal – cell-based, HeLa, luciferase reporter, single concentration, confirmation (AID 602417;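 active = at 20 µM dose, 40% or more inhibition averaged across four replicates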); conditions: HeLa PEG-Prom luciferase reporter, luminescence, overnight; at 20 µM; stronger effect = higher value
[11] = HIF-2a driven luciferase blockers, single dose – luminescence, 786-0 RCC cells, confirmation (AID 651580;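 active = mean inhibition across four replicates of at least 40 percent at the single tested concentration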); conditions: HIF-2a luciferase reporter luminescence, overnight, at 18.8 µM, stronger effect = higher value
[12] = HIF-1a luciferase reporter signal reduction – MiaPaCa-2 cells, single concentration, counter-screen for HIF-2a inhibitor project, confirmation (AID 651589;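 active = mean inhibition of the reporter signal across four replicates at the single tested dose of 50% or more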); conditions: MiaPaCa-2 HIF-1a luciferase reporter, desferoxamine, overnight; at 18.8 µM; stronger effect = higher value
PEG-3 [13] = target: PEG-3 (UniProt Q6IN02); test: inhibition of PEG-3 promoter-driven reporter – cell-based, HeLa, luciferase, CREF/GAPDH counter-screen panel, dose response (AID 624167); conditions: CREF/GAPDH counter-screens; HeLa PEG-Prom luciferase reporter, overnight, run 1, dose range 1, at 100 µM (top of the series) unless noted
Sequence of PEG-3 (Q6IN02 whole entry, looked up): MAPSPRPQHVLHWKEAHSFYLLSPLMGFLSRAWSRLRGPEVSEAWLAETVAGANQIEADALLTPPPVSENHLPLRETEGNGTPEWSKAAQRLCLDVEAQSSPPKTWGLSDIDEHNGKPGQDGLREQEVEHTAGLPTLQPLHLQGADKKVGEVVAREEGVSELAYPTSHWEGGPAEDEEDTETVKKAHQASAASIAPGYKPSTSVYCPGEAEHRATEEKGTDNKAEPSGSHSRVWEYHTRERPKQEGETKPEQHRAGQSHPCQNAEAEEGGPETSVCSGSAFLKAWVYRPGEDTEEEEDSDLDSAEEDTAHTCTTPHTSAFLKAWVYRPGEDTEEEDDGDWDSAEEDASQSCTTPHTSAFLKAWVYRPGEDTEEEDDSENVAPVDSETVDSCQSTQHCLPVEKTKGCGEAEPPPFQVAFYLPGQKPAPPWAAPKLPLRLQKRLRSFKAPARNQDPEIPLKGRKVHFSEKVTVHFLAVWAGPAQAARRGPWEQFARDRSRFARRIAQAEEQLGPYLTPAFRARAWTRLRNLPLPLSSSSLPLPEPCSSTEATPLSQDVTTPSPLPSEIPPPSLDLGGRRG

PEG-3 [14] = target: PEG-3 (UniProt Q6IN02); test: as above; conditions: CREF/GAPDH counter-screens; HeLa PEG-Prom luciferase reporter, overnight, run 2, dose range 1, at 100 µM (top of the series) unless noted
Rat fibroblasts (CREF) [15] = test: as above; conditions: CREF/GAPDH counter-screens; run 1, dose range 1, at 100 µM (top of the series)
Rat fibroblasts (CREF) [16] = test: as above; conditions: CREF/GAPDH counter-screens; run 2, dose range 1, at 100 µM (top of the series)

Structure (SMILES): CS(=O)(=O)N1CCN(C(=O)c2cc3ccccc3oc2=O)CC1
- cytotoxicity [1]: 9.4% (inactive)

Structure (SMILES): Cn1c(C(=O)NCCCN2CCN(c3cccc(Cl)c3)CC2)cc2c(=O)n(C)c3ccccc3c21
- cytotoxicity [1]: 15% (inactive)

Structure (SMILES): O=C(Nc1ccn(Cc2ccccc2)n1)c1cccc(F)c1
- cytotoxicity [1]: 39.6% (inactive)

Structure (SMILES): COC(=O)c1nc(NC(=O)c2ccc(Cl)cc2)n[nH]1
- cytotoxicity [1]: 12.1% (inactive)

Structure (SMILES): Cc1nc(-c2ccc(Cl)cc2)sc1C(=O)NN
- cytotoxicity [1]: 57.2% (active)

Structure (SMILES): Cc1ccc(-n2nc3cc(C)c(NC(=O)c4cccnc4)cc3n2)cc1
- cytotoxicity [1]: 34.7% (inactive)

Structure (SMILES): CCOc1ccc(-c2ccc(SCC(=O)N3CCOCC3)nn2)cc1
- cytotoxicity [1]: 57.7% (active)

Structure (SMILES): CCCCCCCCn1c2c(c(=N)c3c1CCC3)CCCC2
- cytotoxicity [1]: 42.7% (inactive)
- inhibition [2]: 75.5% (active)

Structure (SMILES): O=C(c1ccc(F)cc1)n1c(=S)nc2ccccn21
- cytotoxicity [1]: 81.2% (active)
- inhibition [2]: -90.8% (inactive)
- inhibition [3]: 16.3% (inactive)
- inhibition [4]: 14.2% (inactive)
- inhibition [5]: 50.1% (active)
- inhibition (Caspase-3 (Homo sapiens)): 19.5% (inactive)
- inhibition [6]: -9.8% (inactive)

Structure (SMILES): O=C(O)c1ccc(N/N=C/c2cn(-c3ccccc3)nc2-c2cccs2)cc1
- cytotoxicity [1]: 85.2% (active)
- inhibition [2]: -14.3% (inactive)
- activity [7]: 77.9%
- activity [8]: 73.7%

Structure (SMILES): CS(=O)(=O)N(CC(=O)N1CCOCC1)c1ccc2c3c(cccc13)CC2
- cytotoxicity [1]: -7.5% (inactive)

Structure (SMILES): CCOc1cc(N2CCOCC2)c(OCC)cc1NC(=O)c1cc(C)nc2ccccc12
- cytotoxicity [1]: -9.1% (inactive)

Structure (SMILES): CNC(=O)COC(=O)c1cc(-c2ccc(OC)cc2)nc2ccccc12
- cytotoxicity [1]: 36.3% (inactive)

Structure (SMILES): O=C(O)CCCC(=O)Nc1ccccc1-n1ccnc1
- cytotoxicity [1]: -3.3% (inactive)

Structure (SMILES): O=C(CSc1nnc(-c2ccc([N+](=O)[O-])cc2)o1)Nc1ccccn1
- cytotoxicity [1]: 57% (active)

Structure (SMILES): CC(Nc1nc(N2CCCC2)nc2ccccc12)c1ccccc1 (configuration not stated)
- cytotoxicity [1]: 8.3% (inactive)

Structure (SMILES): C=CCn1c(C)cc(C2=NNC(=NCC)SC2)c1C
- cytotoxicity [1]: 88% (active)
- inhibition [2]: 67.5% (active)
- inhibition [3]: -3.3% (inactive)
- inhibition [4]: 1% (inactive)
- inhibition [5]: 8% (inactive)
- inhibition (Caspase-3 (Homo sapiens)): 1.7% (inactive)
- inhibition [6]: -1% (inactive)
- inhibition [9]: 24.4% (active)
- inhibition [10]: 95.2% (active)
- inhibition [11]: 98.7% (active)
- inhibition [12]: 104% (active)
- inhibition (PEG-3 [13]): 99.4%
- inhibition (PEG-3 [14]): 98.1%
- inhibition (Rat fibroblasts (CREF) [15]): 98.4%
- inhibition (Rat fibroblasts (CREF) [16]): 98.1%
- activity [7]: 93.8%
- activity [8]: 90.7%

Structure (SMILES): OCCNc1nc2ccccc2n1-c1ncnc2sc3c(c12)CCC3
- cytotoxicity [1]: -17.2% (inactive)

Structure (SMILES): Cc1cc2c(=O)n(C)c(SCC(=O)c3cc4ccccc4o3)nc2s1
- cytotoxicity [1]: -5.6% (inactive)

Structure (SMILES): O=C(CN1C(=O)c2ccccc2S1(=O)=O)N1CCc2ccccc21
- cytotoxicity [1]: 46.8% (inactive)
- inhibition [2]: 34.6% (inactive)
- inhibition [11]: 94.3% (active)
- inhibition [12]: 96% (active)

Structure (SMILES): COc1ccc(-c2cc(C(=O)n3cnc4ccccc43)c3ccccc3n2)cc1
- cytotoxicity [1]: 33.1% (inactive)

Structure (SMILES): CCOc1ccc(NC(=O)NNC(=O)c2ccc(Cl)cc2Cl)cc1
- cytotoxicity [1]: -11.6% (inactive)

Structure (SMILES): Cc1ccc(NC(=O)CS(=O)CC(=O)N(c2ccccc2)C(C)C(=O)NC2CCCC2)cc1 (configuration not stated)
- cytotoxicity [1]: 14.8% (inactive)

Structure (SMILES): Clc1cccc(-c2nc3nc4ccccc4nc3n2Cc2ccco2)c1
- cytotoxicity [1]: -6% (inactive)

Structure (SMILES): CNC(=O)CSc1nnc(CCc2ccccc2)n1-c1ccccc1
- cytotoxicity [1]: 0.9% (inactive)

Structure (SMILES): COc1ccc(C(=O)/C=C/Nc2ccccn2)cc1
- cytotoxicity [1]: 76.8% (active)
- inhibition [2]: -78.9% (inactive)
- inhibition [3]: 97.4% (active)
- inhibition [4]: 98% (active)
- inhibition [5]: 102% (active)
- inhibition (Caspase-3 (Homo sapiens)): 97% (active)
- inhibition [6]: 96.4% (active)
- inhibition [10]: 57.9% (active)
- inhibition [11]: 80.7% (active)
- inhibition [12]: 79.7% (active)
- inhibition (PEG-3 [13]): 95.5%
- inhibition (PEG-3 [14]): 94.2%
- inhibition (Rat fibroblasts (CREF) [15]): 96.2%
- inhibition (Rat fibroblasts (CREF) [16]): 96.7%
- activity [7]: 81.4%
- activity [8]: 68.6%

Structure (SMILES): N/C(=N\OC(=O)c1ccc([N+](=O)[O-])cc1)c1ccccn1
- cytotoxicity [1]: 11.3% (inactive)

Structure (SMILES): COc1cc(NS(=O)(=O)c2ccc(NC(C)=O)cc2)cc(OC)c1
- cytotoxicity [1]: -8.5% (inactive)

Structure (SMILES): CCOC(=O)c1c(C)[nH]c2c1-c1ccccc1C(=O)C2=O
- cytotoxicity [1]: 96.4% (active)

Structure (SMILES): c1ccc2cc3c(NCCN4CCOCC4)ccnc3cc2c1
- cytotoxicity [1]: 18% (inactive)

Structure (SMILES): Cn1c(=O)n(C)c2cc(S(=O)(=O)N3CCCc4ccccc43)ccc21
- cytotoxicity [1]: 14.1% (inactive)

Structure (SMILES): O=C(Nc1cccc(O)c1)c1ccc(C(=O)c2ccccc2)o1
- cytotoxicity [1]: 18.6% (inactive)

Structure (SMILES): O=C(NCC12CC3CC(C1)CC(CNC(=O)N1CCCC1)(C3)C2)N1CCCC1
- cytotoxicity [1]: -1.2% (inactive)

Structure (SMILES): CCOC(=O)C1C(=O)OC2(CCCC2)C1C(=O)OCC (configuration not stated)
- cytotoxicity [1]: -4.2% (inactive)

Structure (SMILES): COc1ccc(-c2cc(C(=O)NCc3ccco3)no2)cc1OC
- cytotoxicity [1]: 17.4% (inactive)

Structure (SMILES): CCCC(=O)Nc1nnc(CC(=O)OCC)s1
- cytotoxicity [1]: -5.4% (inactive)

Structure (SMILES): COc1ccc(C2C(C#N)=C(/N=C/N3CCOCC3)OC3=C2C(=O)CC(C)(C)C3)cc1OC (configuration not stated)
- cytotoxicity [1]: 2.1% (inactive)

Structure (SMILES): Cc1cc(C)nc(Nc2n[nH]c(-c3ccccc3N)n2)n1
- cytotoxicity [1]: 37.6% (inactive)

Structure (SMILES): COc1cccc(/C=C/C(=O)Nc2ccc3c(c2)OCCO3)c1
- cytotoxicity [1]: 48.7% (inactive)

Structure (SMILES): Cn1c(=NC(=O)c2cnccn2)sc2ccccc21
- cytotoxicity [1]: 50.8% (active)
- activity [7]: 57.3%
- activity [8]: 53.5%

Structure (SMILES): COc1ccc(-c2nc(-c3ccccc3)no2)c(OC)c1
- cytotoxicity [1]: 69.6% (active)
- inhibition [3]: 97.4% (active)
- inhibition [4]: 100% (active)
- inhibition [5]: 103% (active)
- inhibition (Caspase-3 (Homo sapiens)): 98.1% (active)
- inhibition [6]: 98.1% (active)
- activity [7]: 82.3%
- activity [8]: 80.7%

Structure (SMILES): COc1ccccc1C1C2=C(COC2=O)Nc2cc3c(cc21)OCO3 (configuration not stated)
- inhibition [2]: 23.4% (inactive)

Structure (SMILES): CC(C)Sc1ncnc2c1cnn2-c1ccccc1
- inhibition [2]: -138% (inactive)

Structure (SMILES): Cn1c(-c2ccco2)nc2cc3ccccc3cc21
- cytotoxicity [1]: 89.1% (active)
- inhibition [3]: 3.5% (inactive)
- inhibition [4]: 99.6% (active)
- inhibition [5]: 103% (active)
- inhibition (Caspase-3 (Homo sapiens)): 98.1% (active)
- inhibition [6]: 98.1% (active)
